Results filed as inconclusive are left out. Unmarked numbers belong to inactive results. Calls of active or inactive are those of the source. The call rests on the fitted dose curve; in most records, active means well fitted cell-killing curve with a large enough effect; inconclusive means small, poorly fitted or top-dose-only effect, or effect the other way; inactive means no such curve, though single readings can be large or run the other way.
On the % scale 0 is the no-effect control and ±100 the full control effect; potency means the concentration at half of the fitted maximal effect.

This test has as its system SW626. Kind of test: Confirmatory qHTS for gynecologic anti-cancer compounds from libraries of approved drugs and bioactive compounds. Further: nearly all actives have a fitted effect of over 55% in size. The note with it: gynecologic cancer cell panel viability, ATPlite luminescence, 48 h; series mostly up to 57.6 µM. From the text: National Center for Advancing Translational Sciences [NCATS] Assay Overview: Chemotherapeutic drug responses vary from cancer to cancer and from patient to patient. These variations could be caused by a number of factors including patient genomic background, tumor mutations, tumor heterogeneity, and aspects of drug treatment. Chemotherapeutic drug resistance is also a common issue and can lead to ineffective treatment and patient death. Here we have profiled the cell killing effects of thousands of compounds to characterize the responses in three gynecological cancers, identify cancer-selective compounds, and understand the diversity of responses to these compounds from pan-cancer suppressors to single cell line selective compounds. In this assay, we screened a 7,914 compound drug library that included approved drug and bioactive compounds in six ovarian, three cervical, and two placental cancer cell lines using the ATPlite assay for cell viability. ATPlite is a luminescence based assay reliant on the conversion of a luciferase substrate to light in the presence of ATP. As a cytotoxic compound will suppress growth and decrease the number of cells, the concentration of ATP will decrease, and less light signal will be detected in the well. Hits were selected from the primary screen for follow-up confirmation. For the confirmation screens, the ovarian cancer cell lines included CAOV-3, SK-OV-3, SW 626, ES-2, PA-1, and TOV-21G. The cervical cancer cell lines included HeLa, Ca Ski, and C-33 A. The placental cancer cell lines included JEG-3 and JAR. HEK 293T cells were used as the control cell line to determine the selectivity index. The ATPlite assay was used to determine the IC50 values.
Assay Protocol Summary: 1,000 cells in 4 uL of media were dispensed into white, solid bottom 1536-well plates using a Multidrop Combi (Thermo Scientific). The Assay plates were incubated for 16 hours at 37 C with 5% CO2 in assay plates, followed by the addition of 23 nL of DMSO or drug dissolved in DMSO. . Each compound was assayed in 11 concentrations (1:3 dilution) from 57.5 uM to 0.977 nM, using the automated Wako 1536 Pin Tool workstation and incubated at 37 C with 5% CO2 48 hours. 4 uL of ATPlite, the ATP monitoring reagent, was then added to the each well of the assay plates using the Multidrop Combi reagent dispenser followed by incubation for 15 minutes at room temperature. The resulting luminescence was measured using the ViewLux plate reader.
In the case of `O=c1[nH]c(=O)n([C@H]2C[C@H](O)[C@@H](CO)O2)cc1C(F)(F)F`, the Potency result was “inactive”.
For the molecule `Cc1cnc(CNC(=O)c2c(=O)c3ccc(N4CCCN(C)CC4)nc3n3c2sc2ccccc23)cn1`, the activity change, negative = viability loss was -6.28% [at 10.7 µM].
Consider `Cc1nc(NC(=O)N2CCCC2C(N)=O)sc1-c1csc(C(C)(C)C)n1` (stereo not given), for which the Potency result was “inactive”.
As to `CC(=O)O[C@H]1C(=O)[C@@]2(C)[C@H]([C@H](OC(=O)c3ccccc3)[C@]3(O)C[C@H](OC(=O)[C@H](O)[C@@H](NC(=O)c4ccccc4)c4ccccc4)C(C)=C1C3(C)C)[C@]1(OC(C)=O)CO[C@@H]1C[C@@H]2O`, the activity change, negative = viability loss is -9.14% [at 10.7 µM].
`CC[C@@]1(O)C(=O)OCc2c1cc1n(c2=O)Cc2cc3c(CN(C)C)c(O)ccc3nc2-1`: the Potency is 0.863 µM (active).
With `CC[C@]1(O)C[C@H]2CN(CCc3c([nH]c4ccccc34)[C@@](C(=O)OC)(c3cc4c(cc3OC)N(C=O)[C@H]3[C@@](O)(C(=O)OC)[C@H](OC(C)=O)[C@]5(CC)C=CCN6CC[C@]43[C@@H]65)C2)C1`, the Potency entry is “inactive”.
Turning to `COc1ccc2c(c1OC)C(=O)O[C@@H]2[C@H]1c2c(cc3c(c2OC)OCO3)CCN1C`, the Potency entry is “inactive”.
Take `C1CCC(C(CC2CCCCN2)C2CCCCC2)CC1` (stereo not given): the Potency was 27.3 µM (active).
For `CCN(CC)CCNC(=O)c1c(C)[nH]c(/C=C2\C(=O)Nc3ccc(F)cc32)c1C`, the Potency is 22.4 µM (active).
For the molecule `CCN(CC)CCCC(C)Nc1c2ccc(Cl)cc2nc2ccc(OC)cc12` (stereo not given), the Potency was 27.3 µM (active).
For `Cc1cc(C(=O)N2CCN(c3cccc(Cl)c3)CC2)n(-c2ccccc2)n1`, the Potency entry is “inactive”.
Regarding `OCCNC1CCCc2c1[nH]c1ccc(-c3ccccc3)cc21` (stereo not given), the Potency is 19.3 µM (active).
As to `CN(C)CCC(CSc1ccccc1)Nc1ccc(S(=O)(=O)NC(=O)c2ccc(N3CCN(Cc4ccccc4-c4ccc(Cl)cc4)CC3)cc2)cc1[N+](=O)[O-]` (stereo not given), the Potency is 7.69 µM (active).
In the case of `CC(C)C[C@H](NC(=O)[C@H](CCc1ccccc1)NC(=O)CN1CCOCC1)C(=O)N[C@@H](Cc1ccccc1)C(=O)N[C@@H](CC(C)C)C(=O)[C@@]1(C)CO1`, the Potency was 1.09 µM (active).
In the case of `CN(C)/N=N/c1nc[nH]c1C(N)=O`, the Potency result was “inactive”.
As for `O=C1NC(=O)C(c2cnc3ccccn23)=C1c1cn2c3c(cccc13)CN(C(=O)N1CCOCC1)CC2`, the Potency entry was “inactive”.
Same read-out and setting: the value for `COc1ccc(OC)c(-c2nnc3ccc(-c4ccc(OC)c(O[C@@H]5CCOC5)c4)nn23)c1` was 8.63 µM (active); that for `Fc1cc(-c2cccc3ncc(-c4cnn(C5CCNCC5)c4)nc23)cc(F)c1CN1CCOCC1` was 27.3 µM (active).
Consider `O=C1c2c(O)ccc(O)c2C(=O)c2c(NCCNCCO)ccc(NCCNCCO)c21`, for which the Potency was 6.85 µM (active).
The same measure, in the same setting: the value for `CN1C2CCC1CC(OC(=O)[C@H](CO)c1ccccc1)C2` (stereo not given in full) was “inactive”; that for `O=c1[nH]c(=O)n([C@H]2C[C@H](O)[C@@H](CO)O2)cc1Br` was “inactive”; that for `CN(C)c1ccc2nc3ccc(=[N+](C)C)cc-3sc2c1` was 8.63 µM (active).
For `Cc1cnc(Nc2ccc(OCCN3CCCC3)cc2)nc1Nc1cccc(S(=O)(=O)NC(C)(C)C)c1`, the Potency is 19.3 µM (active).
For `CN1CCCC(n2nc(Cc3ccc(Cl)cc3)c3ccccc3c2=O)CC1` (stereo not given), the Potency was 27.3 µM (active).
On to `COc1cc(Nc2c(C#N)cnc3cc(OCCCN4CCN(C)CC4)c(OC)cc23)c(Cl)cc1Cl`, for which the Potency is 19.3 µM (active).
Consider `Nc1nccc(Oc2ccc(NC(=O)c3c[nH]cc(-c4ccc(F)cc4)c3=O)cc2F)c1Cl`, for which the Potency entry was “inactive”.
With `CN(C)CC/C=C1\c2ccccc2COc2ccccc21`, the Potency entry was “inactive”.
Regarding `CN(C)c1ccc(-c2nc3ncc(Cl)c(N4CCN(CC(=O)Nc5nccs5)CC4)c3[nH]2)cc1`, the Potency entry was “inactive”.
As for `c1nc2nc(Nc3ccc(N4CCOCC4)cc3)nc(NC3CCCCC3)c2[nH]1`, the Potency entry was “inactive”.
Consider `N=C(N)c1ccc(OCCCCCOc2ccc(C(=N)N)cc2)cc1`, for which the Potency entry was “inactive”.
On to `C[C@]12CCC(=O)C=C1CC[C@@H]1[C@@H]2[C@@H](O)C[C@@]2(C)[C@H]1CC[C@]2(O)C(=O)CO`, for which the Potency result is “inactive”.
Regarding `CC(C)(C)C(=O)OCOP(=O)(COCCn1cnc2c(N)ncnc21)OCOC(=O)C(C)(C)C`, the Potency is 17.2 µM (active).
`CCC1C(=O)N(C)c2cnc(Nc3ccc(C(=O)NC4CCN(C)CC4)cc3OC)nc2N1C1CCCC1` (stereo not given): the Potency was 2.43 µM (active).
Still for that read-out and setting: the result for `CCN(CC)CCOc1ccc(/C(=C(\Cl)c2ccccc2)c2ccccc2)cc1` reads 89.1 µM (active); that for `O=C(/C=C/c1cccc(S(=O)(=O)Nc2ccccc2)c1)NO`, 1.33 µM (active).
Turning to `CN(C)C/C=C/C(=O)Nc1cc2c(Nc3ccc(F)c(Cl)c3)ncnc2cc1OC1CCOC1` (stereo not given), the Potency was 27.3 µM (active).
On to `CC(C)n1c(/C=C/[C@@H](O)C[C@@H](O)CC(=O)O)c(-c2ccc(F)cc2)c2ccccc21`, for which the Potency is 1.37 µM (active).
With `CC(C)C[C@H](NC(=O)[C@H](Cc1ccccc1)NC(=O)c1cnccn1)B(O)O`, the Potency was 0.0137 µM (active).
As for `NC(=O)Nc1cc(-c2cccc(F)c2)sc1C(=O)NC1CCCNC1` (stereo not given), the Potency was 0.306 µM (active).
On to `Nc1nc(Cl)nc2c1ncn2C1OC(CO)C(O)C1F` (stereo not given), for which the Potency result was “inactive”.

Values taken from PubChem BioAssay AID1345085 (National Center for Advancing Translational Sciences (NCATS), 2018).
